The source of these data is PubChem BioAssay (NCATS).

Where “and” joins values, the source holds several entries; their conditions need not be identical. Equal values may be shown once. Records with an inconclusive call do not appear. Entries that show only a call come without a potency. Calls of active or inactive are those of the source. Unless noted, the call rests on the fitted dose curve; in most records, active means well fitted curve in the direction sought with a large enough effect; inconclusive means small, poorly fitted or top-dose-only effect, or another doubt; inactive means no such curve, though single readings can be large; an effect the other way counts as inactive or inconclusive.

Assay [1] in a line: qHTS for Inhibitors of ATXN expression: Validation (AID 588378). Further: nearly all actives have a fitted effect of over 75% in size. Further: potency means the concentration at half of the fitted maximal effect. The essentials: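 Cells: HEK293-ATXN2-FFLuc, phenol-red free DMEM, 2 h attachment. Compound pin-transfer, 24 h, 37 degrees C, 5% CO2. CellTiter-Fluor 30 min, Ex405/Em525; Bright-Glo 5 min, luminescence 2 s exposure.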
On the technique in general: qHTS replaces the single test concentration by a dilution series.

In assay [2] the target is DNA dC->dU-editing enzyme APOBEC-3G (Homo sapiens) (UniProt Q9HC16). In words: qHTS for inhibitors of Vif-A3G interactions: Validation (AID 588379). Further: potency means the concentration at half of the fitted maximal effect. Summed up:
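Yellow fluorescence (Ex 488, Em 500-530) of Vif-coexpressing HeLa A3G-eYFP cells, scanned by Acumen cytometer, reports blocked A3G degradation. Cells plated at 700/well overnight at 37 deg C before compound addition, then a further overnight compound incubation at 37 deg C.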

Assay [3] addresses Estrogen receptor (Homo sapiens) (UniProt P03372). The assay can be described thus: qHTS assay for small molecule antagonists of estrogen receptor alpha signaling (AID 588513; active means well fitted curve in the direction sought with a large enough effect in the signal ratio, with a control signal flat, not every such curve was filed as active; the % refers to the signal ratio). Summed up:
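Beta-lactamase reporter, antagonist mode, HEK 293 GripTite cells; 0.5nM E2 stimulus, 18 h, 37 C; CCF4 dye 2 h RT; fluorescence. IC50 and efficacy from Hill fits, normalized to E2 and DMSO.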

Assay [4] shares this target. The assay can be described thus: qHTS assay for small molecule agonists of estrogen receptor alpha signaling (AID 588514; calls by dose curve; further: nearly all actives have a fitted effect of over 70% in size). The essentials:
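Efficacy is expressed against 20 nM 17-beta-estradiol (100%) and DMSO basal (0%); EC50 from Hill equation. Assay: beta-lactamase reporter in ER-alpha-UAS-bla HEK 293 cells, 18 h compound incubation, CCF4 detection.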

The target in assay [5] is Bile acid receptor (Homo sapiens) (UniProt Q96RI1). In words: qHTS assay for small molecule antagonists of farnesoid X receptor signaling (AID 588526; calls by dose curve). Summed up: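 Concentration-response titrations were fitted to the Hill equation for half-maximal inhibition and maximal response, with data normalised to 50 uM chenodeoxycholic acid and DMSO control wells. Cells: FXR-UAS-bla HEK293T, dialyzed FBS.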

The target in assay [6] is Glucocorticoid receptor (Homo sapiens) (UniProt P04150). The assay can be described thus: qHTS assay for small molecule agonists of glucocorticoid receptor signaling (AID 588532; active means well fitted curve in the direction sought with a large enough effect in the signal ratio, with a control signal flat; the % refers to the signal ratio). Conditions: HeLa MMTV-bla, beta-lactamase ratio, agonist, 18 h; stronger effect = higher value; percent of dexamethasone control, DMSO zero. Summed up: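 MMTV-bla HeLa, beta-lactamase reporter; medium with 1% charcoal/dextran-stripped FBS; cpds up to 92 uM, 18 h, 37 C; CCF4 readout 460/530 nm; Hill fit → EC50, efficacy vs 0.1 uM dexamethasone = 100%.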

The target is the same in assay [7]. The assay can be described thus: qHTS assay for small molecule antagonists of glucocorticoid receptor signaling (AID 588533; active means well fitted inhibition curve with a large enough effect in the signal ratio, with a control signal flat, not every such curve was filed as active; the % refers to the signal ratio;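 further: cells stimulated with 2 nM dexamethasone as agonist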). The essentials:
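Antagonist-mode qHTS: compound titrations added to GRE-bla HeLa cells, then dexamethasone 2 nM final; 18 h, 37 C. CCF4 FRET fluorescence normalized to dexamethasone and DMSO; IC50 from Hill fit.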

A short description of assay [8]: qHTS assay for small molecule antagonists of peroxisome proliferator-activated receptor delta signaling (AID 588535).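 Further: cells co-treated with a PPAR-delta agonist as stimulator during compound exposure.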 Conditions: HEK293T PPARd-UAS-bla, beta-lactamase FRET ratio, 18 h; 460 nm channel. Summed up: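 Inhibition of PPAR-delta response element-driven beta-lactamase expression is measured in HEK293T cells exposed to a compound titration series for 18 hrs at 37 C. Half-maximal inhibition comes from Hill equation fitting.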

The target of assay [9] is Androgen receptor (Homo sapiens) (UniProt P10275). In words: qHTS assay for small molecule agonists of androgen receptor signaling (AID 588515; active means well fitted curve in the direction sought with a large enough effect in the signal ratio, with a control signal flat; the % refers to the signal ratio). Conditions: AR-UAS-bla HEK293, beta-lactamase ratio, agonist 16 h; stronger effect = higher value. The essentials:
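Stimulation of an AR-responsive β-lactamase reporter in GripTite HEK293 cells was measured after 16 h compound exposure at 37 °C, via CCF4 fluorescence after 2 h RT. EC50 from Hill fits, normalized to R1881 at 30 nM.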

Chain of Glucocorticoid receptor (Homo sapiens) (P04150 whole entry, looked up): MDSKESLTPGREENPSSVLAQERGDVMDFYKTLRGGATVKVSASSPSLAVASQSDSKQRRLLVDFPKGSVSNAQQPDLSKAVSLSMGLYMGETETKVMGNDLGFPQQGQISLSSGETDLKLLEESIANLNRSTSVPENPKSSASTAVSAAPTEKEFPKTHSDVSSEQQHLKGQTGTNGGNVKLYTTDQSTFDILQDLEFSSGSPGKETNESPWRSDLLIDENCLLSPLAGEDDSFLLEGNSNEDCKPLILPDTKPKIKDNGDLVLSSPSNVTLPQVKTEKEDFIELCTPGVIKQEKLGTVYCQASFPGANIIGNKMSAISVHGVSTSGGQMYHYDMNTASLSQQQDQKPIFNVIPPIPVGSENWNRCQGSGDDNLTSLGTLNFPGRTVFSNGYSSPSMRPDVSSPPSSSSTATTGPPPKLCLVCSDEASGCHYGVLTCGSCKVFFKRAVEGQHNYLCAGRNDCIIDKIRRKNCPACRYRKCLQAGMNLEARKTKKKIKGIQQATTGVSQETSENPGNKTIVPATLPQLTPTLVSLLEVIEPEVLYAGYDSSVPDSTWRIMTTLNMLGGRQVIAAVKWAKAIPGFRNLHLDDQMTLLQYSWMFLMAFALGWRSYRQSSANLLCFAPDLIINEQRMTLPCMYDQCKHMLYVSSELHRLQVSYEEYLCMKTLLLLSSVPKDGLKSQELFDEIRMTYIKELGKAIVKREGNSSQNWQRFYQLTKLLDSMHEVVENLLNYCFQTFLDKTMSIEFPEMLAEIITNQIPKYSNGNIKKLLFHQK
Chain of Estrogen receptor (Homo sapiens) (P03372 whole entry, looked up): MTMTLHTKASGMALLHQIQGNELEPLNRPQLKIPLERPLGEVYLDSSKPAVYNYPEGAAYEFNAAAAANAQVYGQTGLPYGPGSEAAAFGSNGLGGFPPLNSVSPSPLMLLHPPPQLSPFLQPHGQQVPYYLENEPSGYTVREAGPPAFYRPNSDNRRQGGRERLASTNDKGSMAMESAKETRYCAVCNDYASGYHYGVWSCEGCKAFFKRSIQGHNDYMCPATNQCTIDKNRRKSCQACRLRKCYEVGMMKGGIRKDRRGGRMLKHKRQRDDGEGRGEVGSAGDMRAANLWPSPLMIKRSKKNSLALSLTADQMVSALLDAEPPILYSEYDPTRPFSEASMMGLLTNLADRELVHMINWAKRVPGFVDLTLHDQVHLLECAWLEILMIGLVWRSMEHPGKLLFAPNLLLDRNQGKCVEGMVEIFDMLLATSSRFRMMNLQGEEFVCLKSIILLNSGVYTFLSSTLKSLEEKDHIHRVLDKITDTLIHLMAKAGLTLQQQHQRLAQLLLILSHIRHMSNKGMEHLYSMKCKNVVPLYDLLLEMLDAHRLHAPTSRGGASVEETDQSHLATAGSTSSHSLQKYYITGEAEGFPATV
Chain of DNA dC->dU-editing enzyme APOBEC-3G (Homo sapiens) (Q9HC16 whole entry, looked up): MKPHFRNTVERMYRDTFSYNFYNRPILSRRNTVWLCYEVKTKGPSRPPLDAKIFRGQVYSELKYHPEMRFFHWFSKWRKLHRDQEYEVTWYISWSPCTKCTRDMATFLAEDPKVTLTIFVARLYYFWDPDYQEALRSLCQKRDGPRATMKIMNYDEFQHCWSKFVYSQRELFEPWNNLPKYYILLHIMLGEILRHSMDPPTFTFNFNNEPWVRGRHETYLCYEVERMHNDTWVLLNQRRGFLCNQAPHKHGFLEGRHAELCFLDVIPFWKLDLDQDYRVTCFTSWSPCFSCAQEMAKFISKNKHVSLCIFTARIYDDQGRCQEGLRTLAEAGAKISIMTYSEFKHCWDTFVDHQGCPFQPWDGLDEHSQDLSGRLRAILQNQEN
Chain of Androgen receptor (Homo sapiens) (P10275 whole entry, looked up): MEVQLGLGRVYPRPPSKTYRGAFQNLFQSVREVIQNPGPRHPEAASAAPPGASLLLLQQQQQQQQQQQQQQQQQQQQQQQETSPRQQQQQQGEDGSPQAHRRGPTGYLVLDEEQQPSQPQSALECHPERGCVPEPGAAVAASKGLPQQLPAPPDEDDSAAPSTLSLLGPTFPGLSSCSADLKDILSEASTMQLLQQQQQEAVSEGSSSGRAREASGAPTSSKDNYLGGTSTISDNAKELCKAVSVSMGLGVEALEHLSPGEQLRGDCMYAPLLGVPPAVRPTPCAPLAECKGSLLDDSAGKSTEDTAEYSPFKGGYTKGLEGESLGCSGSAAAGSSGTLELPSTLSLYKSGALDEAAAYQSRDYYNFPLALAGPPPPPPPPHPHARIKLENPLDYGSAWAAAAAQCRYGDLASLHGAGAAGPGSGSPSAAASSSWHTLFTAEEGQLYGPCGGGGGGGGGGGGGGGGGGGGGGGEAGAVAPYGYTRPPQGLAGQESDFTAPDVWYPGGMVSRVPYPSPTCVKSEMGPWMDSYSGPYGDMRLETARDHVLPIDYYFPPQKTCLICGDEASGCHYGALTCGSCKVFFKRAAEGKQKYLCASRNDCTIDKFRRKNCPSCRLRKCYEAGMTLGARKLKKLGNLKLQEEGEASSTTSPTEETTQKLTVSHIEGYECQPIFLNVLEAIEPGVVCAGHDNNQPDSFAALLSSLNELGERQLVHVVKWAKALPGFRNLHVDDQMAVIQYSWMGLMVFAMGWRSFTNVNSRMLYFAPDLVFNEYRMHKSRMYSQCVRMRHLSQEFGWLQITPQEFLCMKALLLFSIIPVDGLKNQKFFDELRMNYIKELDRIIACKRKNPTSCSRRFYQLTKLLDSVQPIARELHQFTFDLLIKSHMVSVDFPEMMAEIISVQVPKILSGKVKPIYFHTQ
Chain of Bile acid receptor (Homo sapiens) (Q96RI1 whole entry, looked up): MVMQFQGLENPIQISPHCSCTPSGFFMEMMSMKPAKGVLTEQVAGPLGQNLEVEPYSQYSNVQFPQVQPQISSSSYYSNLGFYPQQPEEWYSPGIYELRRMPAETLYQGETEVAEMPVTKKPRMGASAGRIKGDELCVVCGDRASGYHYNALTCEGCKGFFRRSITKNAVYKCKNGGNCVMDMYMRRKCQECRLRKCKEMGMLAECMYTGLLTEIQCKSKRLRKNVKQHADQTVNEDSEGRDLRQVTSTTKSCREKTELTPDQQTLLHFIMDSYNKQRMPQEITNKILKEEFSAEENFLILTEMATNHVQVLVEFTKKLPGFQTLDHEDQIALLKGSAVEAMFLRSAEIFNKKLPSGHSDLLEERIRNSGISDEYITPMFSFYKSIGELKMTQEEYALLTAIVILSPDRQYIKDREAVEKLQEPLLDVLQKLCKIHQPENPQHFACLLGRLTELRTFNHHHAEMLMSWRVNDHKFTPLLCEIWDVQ

Consider `O=C(O)c1cc([N+](=O)[O-])ccc1NCCCc1ccccc1`, for which the Potency entry in [1] and in assay [2] was “inactive” throughout.
`CC(C)Cc1ccc([C@H](C)C(=O)O)cc1`: in assay [1], the Potency entry is “inactive”.
As to `O=C(O)c1cc(=O)c2c(Cl)cc(Cl)cc2[nH]1`, the Potency entry in [1] and in assay [2] was “inactive” throughout.
Take `O=C(O)c1cc(=O)c2ccccc2[nH]1`: the Potency entry in assay [1] and in [2] was “inactive” each time.
`Cc1ccc(S(=O)(=O)/C=C/C#N)cc1`: the Potency in assay [1] was 10 µM (active).
With `CCCCCCCC/C=C\CCCCCCCC(=O)NCCO`, the Potency entry in assay [1] and in assay [2] was “inactive” each time.
In the case of `CN1CCC[C@H]1c1cccnc1`, the Potency result in assay [1], in [2] and in assay [4] was “inactive” throughout. In addition, in [3], the call was inactive.
For the molecule `C=CC(=O)c1ccc(CCCCCC)cc1`, the Potency result in assay [1] was “inactive”.
For `CN1CC(=O)N/C1=N/C(=O)Nc1cccc(Cl)c1`, in assay [1], the Potency result was “inactive”.
On to `Cn1cc(C2=C(c3ccc(Cl)cc3Cl)C(=O)NC2=O)c2ccccc21`, for which, in assay [1], the Potency result was “inactive”. The Potency in assay [2] is 2.99 µM (active).
The like results for `CCC1C(=O)OCC1Cc1cncn1C` (stereo not drawn) were, in that order, “inactive” and “inactive”.
The like results for `C[C@@H](NC(=O)/C(C#N)=C/c1ccc(O)c(O)c1)c1ccccc1` were, in that order, “inactive” and “inactive”.
The like results for `O=C(Nc1cccc(C(=O)Nc2ccc(S(=O)(=O)O)c3cc(S(=O)(=O)O)cc(S(=O)(=O)O)c23)c1)Nc1cccc(C(=O)Nc2ccc(S(=O)(=O)O)c3cc(S(=O)(=O)O)cc(S(=O)(=O)O)c23)c1` were, in that order, “inactive” and “inactive”.
With `O=C(Nc1ccccc1)c1cc([N+](=O)[O-])ccc1Cl`, the Potency result in [1], in [2], in assay [4] and in assay [7] was “inactive” throughout. Besides, the molecule was called inactive in [3] and in [5]. Further, the activation in assay [6] was -2.03% (inactive). For the same molecule, in [8], the max response turned out to be 15.1%.
With `Cc1cc(NC2CCCCC2)nc(-n2nc(C)cc2C)n1`, the Potency entry in assay [1] was “inactive”.
The same measure, in the same setting: next, `O=C(O)CC[C@@H](C(=O)O)N1C(=O)c2ccccc2C1=O`: “inactive”.
As for `O=c1[nH]c2cc([N+](=O)[O-])c([N+](=O)[O-])cc2[nH]c1=O`, the Potency result in [1] and in assay [2] was “inactive” in each case.
In the case of `N#C/C(=C\c1ccc(O)c(O)c1)C(=O)NCc1ccccc1`, the Potency entry in assay [1] and in [2] was “inactive” each time.
With `COc1cc2c(CCNC(C)=O)c[nH]c2cc1Cl`, the Potency entry in [1] and in assay [2] was “inactive” throughout.
With `O=C1C(SCCO)=C(SCCO)C(=O)c2ccccc21`, the Potency in assay [1] is 4.47 µM (active); in [2], 4.73 µM (active).
In the case of `C[N+]1(C)CCC(OC(=O)C(c2ccccc2)c2ccccc2)CC1`, the Potency entry in assay [1] and in assay [2] was “inactive” each time.
`O=C(O)[C@@H]1C[C@@H](C(=O)O)N1`: the Potency result in assay [1] and in assay [2] was “inactive” each time.
On to `CNCC[C@H](Oc1ccc(C(F)(F)F)cc1)c1ccccc1`, for which the Potency result in [2] was “inactive”.
As to `Cc1nc2sccn2c(=O)c1CCN1CCC(=C(c2ccccc2)c2ccc(F)cc2)CC1`, the Potency result in assay [1] and in [2] was “inactive” throughout.
Take `CC(C)NC[C@H](O)COc1cccc2[nH]ccc12`: the Potency entry in assay [1] and in [2] was “inactive” each time.
As for `Cc1cc(NC(=O)Nc2ccc3c(ccn3C)c2)sn1`, the Potency entry in [1] and in assay [2] was “inactive” in each case.
Consider `CCCN(CC1CC1)c1nc(C)nc(Nc2c(Cl)cc(Cl)cc2Cl)c1Cl`, for which the Potency result in [1] and in [2] was “inactive” in each case.
Consider `Oc1cc2c(cc1O)CN(C(=S)NCCc1ccc(Cl)cc1)CCC2`, for which the Potency entry in assay [1] and in [2] was “inactive” in each case.
As for `COC(=O)c1c(C)[nH]c(C)c1C(=O)c1ccccc1Cc1ccccc1`, the Potency entry in assay [1] and in assay [2] was “inactive” throughout.
`c1cnc2c(c1)ccc1cccnc12`: the Potency in [1] is 3.55 µM (active). The max response in assay [8] is -78.3%.
As for `CCc1c(C(=O)NCCc2ccc(N3CCCCC3)cc2)[nH]c2ccc(Cl)cc12`, the Potency entry in assay [1] was “inactive”.
Regarding `CSc1ccccc1N1CCN(CCCCCC(=O)NC2CCCc3ccccc32)CC1` (stereo not drawn), in assay [1], the Potency was 22.4 µM (active).
Still for that read-out and setting: next, `O=C(/C=C/c1ccc(O)c(O)c1)OCCc1ccccc1`: “inactive”.
Regarding `N[C@@H](CC(=O)O)C(=O)O`, the Potency result in assay [1] and in assay [2] was “inactive” throughout.
With `C[C@@H](CN1CCC(Cc2ccccc2)CC1)[C@@H](O)c1ccc(O)cc1`, the Potency result in assay [1] and in assay [2] was “inactive” each time.
Turning to `Oc1ccccc1O`, in [6], the activation is -6.14% (inactive).
As to `N#C/C(=C\c1ccc(O)c(O)c1)C(=O)NCCCc1ccccc1`, the Potency entry in assay [2] is “inactive”.
Turning to `Nc1nc2ccc([N+](=O)[O-])cc2s1`, the activation in [9] is -6.41% (inactive). For the same molecule, the max response in [8] was 42.6%.
In the case of `N=C1N=C(N)c2cc3ccccc3cc21`, the call in assay [3] was inactive. Further, the activation in [6] was 0.184% (inactive).
Turning to `O=c1cc(-c2ccccc2)oc2ccccc12`, the molecule was classed as inactive in assay [3]. Also, the Potency result in [4] is “inactive”. The activation is -23.6% (inactive) and -8.95% (inactive) in assay [9]; -9.59% (inactive) and -14.8% (inactive) in [6]. In addition, the max response in assay [8] came out at 43.6%.
As to `COc1cc(/C=C/C(=O)CC(=O)/C=C/c2ccc(O)c(OC)c2)ccc1O`, the molecule was classed as inactive in assay [3]. The activation in [6] was -12.9% (inactive).
Regarding `O=C(O)[C@H](O)[C@@H](O)[C@H](O)[C@H](O)CO`, the max response in [8] came to 8.66%.
As for `CN(C)CCC(c1ccc(Cl)cc1)c1ccccn1` (stereo not drawn), the activation in assay [6] is 0.717% (inactive). Moreover, the Potency result in assay [7] is “inactive”.
In the case of `C=CCCCCCCCCC(=O)O`, the result in assay [3] was inactive. The Potency result in assay [4] and in assay [7] was “inactive” throughout. The activation in assay [6] was -3.95% (inactive).
